The list is not random: actives were taken first. Their share in the collection is about 8.7%.
Pf growth 48h: inhibits P. falciparum growth in the first generation, 48 h | actives 5.9% (n = 310,000) | Potency, µM (titrated, usually from 28.7 µM), most hits filed as inhibitors | P. falciparum luciferase growth in erythrocytes, 48 h | AID 504832
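Compounds are pin-transferred into medium, infected erythrocytes (2% hematocrit, 0.1% parasitemia final) are added, and plates sit one parasite generation at 37 C in 5% CO2. Detection reagent is then added and luminescence measured.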
Pf growth 96h: P. falciparum growth inhibition at 96 hour, primary screen for plastid delayed-death inhibitors; actives 6.9% (n = 320,000); P. falciparum luciferase reporter growth, 96 h; Potency, µM (titrated, usually from 28.7 µM), most hits filed as inhibitors
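96 h incubation, 37 C, 5% CO2, of luciferase-reporter P. falciparum-infected RBCs (2% hematocrit, 0.05% parasitemia final) with test compounds; endpoint luminescence.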
VACV Venus inh: vaccinia inhibition (Venus reporter) | Vaccinia virus Venus reporter expression, fluorescence | Potency, µM (highest dose often 36.5 µM), hits mostly inhibitors | actives 0.46% (n = 330,000); calls by dose curve; tested in A549 cells; also: nearly all actives have a fitted effect of over 30% in size
AMA1 RON2 block: AMA1-RON2 (P. falciparum) interaction inhibition. Potency, µM (series often up to 58.2 µM), actives largely listed as inhibitors. actives 0.2% (n = 360,000). AlphaScreen AMA1-biotinylated RON2 peptide binding. AID 720542; also: nearly all actives have a fitted effect of over 45% in size
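AMA1 (3D7) with his tag at 25 nM final met compounds first, then biotinylated RON2 peptide at 25 nM; detection used donor plus acceptor beads, 10 µg/mL apiece, read by AlphaScreen after 30 min at room temperature.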
Vaccinia mCherry: inhibitors of vaccinia virus infection (mCherry reporter signal). Potency, µM (doses to about 36.5 µM), hits mostly inhibitors. actives 0.63% (n = 310,000). Vaccinia virus mCherry reporter infection, fluorescence. AID 720579; calls by dose curve; tested in A549 cells; also: nearly all actives have a fitted effect of over 35% in size
Numbers stand for hits; [ ] = another dose, or the depositor's remark. Unless noted, calls follow the shape of the dose curve; as a rule, active = well fitted curve in the direction sought with a large enough effect; inconclusive = small, poorly fitted or top-dose-only effect, or another doubt; inactive = no such curve, though single readings can be large; an effect the other way counts as inactive or inconclusive.

Screening Cn1cc(CCCC(=O)NCc2ccc(F)cc2)c2ccccc21 returned Pf growth 48h inconclusive, Pf growth 96h 2.1µM, VACV Venus inh inactive, AMA1 RON2 block inactive and Vaccinia mCherry inactive.
Screening CCCN(CCC)C(=O)CSc1nc2ccccc2c(=O)n1C1CCCC1 returned Pf growth 48h inconclusive, Pf growth 96h inactive and AMA1 RON2 block inactive.
Cc1ccc(C)c(NC(=O)c2cnc(N3CCCC3)nc2C)c1 was read as VACV Venus inh inactive and Vaccinia mCherry inactive.
`COc1ccccc1Nc1nc(N)nc(CSc2nccc(C)n2)n1` gave Pf growth 48h inactive, Pf growth 96h 0.93µM and AMA1 RON2 block inactive.
Screening Cc1ccccc1NC(=O)c1cnc2ccccn2c1=O returned Pf growth 48h inactive, Pf growth 96h 6.6µM, VACV Venus inh inactive, AMA1 RON2 block inactive and Vaccinia mCherry inactive.
Screening CC1CCN(Cc2c(O)ccc3c2O/C(=C\c2ccco2)C3=O)CC1 returned Pf growth 48h 15µM, Pf growth 96h 10µM, VACV Venus inh inactive, AMA1 RON2 block inconclusive and Vaccinia mCherry inactive.
For O=C1C(Cl)=C(N2CCCC2)C(=O)N1c1ccccc1F the results were Pf growth 48h inactive, Pf growth 96h 2.6µM and AMA1 RON2 block inactive.
Screening COc1ccc(-c2nnc(OC)c3ccccc23)cc1 returned Pf growth 48h inconclusive, Pf growth 96h inconclusive and AMA1 RON2 block inactive.
Screening O=C(N/N=C/c1cc(O)ccc1Br)c1cccnc1 returned Pf growth 48h 13µM, Pf growth 96h inactive and AMA1 RON2 block inactive.
`Cc1ccc2nc(N3C(=O)C(O)=C(C(=O)c4ccco4)C3c3ccc(O)cc3)sc2c1` (stereo unspecified) gave Pf growth 48h inactive and Pf growth 96h inconclusive.
O=C(Nc1cccc(Cl)c1)N1CCCCCC1 was read as Pf growth 48h inactive, Pf growth 96h inconclusive, VACV Venus inh inactive, AMA1 RON2 block inactive and Vaccinia mCherry inactive.
O=C(OCc1cn(Cc2ccccc2)nn1)c1ccccc1 was read as Pf growth 48h inactive, Pf growth 96h inactive, VACV Venus inh inactive, AMA1 RON2 block inactive and Vaccinia mCherry inactive.
`CC(C)Oc1cccc(C(=O)Nc2ccccc2N2CCOCC2)c1` gave Pf growth 48h inactive, Pf growth 96h inactive, VACV Venus inh inactive, AMA1 RON2 block inactive and Vaccinia mCherry inactive.
For Cc1cc(C)c(C#N)c(SCC(=O)c2ccccc2)n1 the results were Pf growth 48h inactive, Pf growth 96h 4.65µM and AMA1 RON2 block inactive.
For CCOC(=O)C1(CC2CC2)CCN(Cc2ccc(O)c(Cl)c2)CC1 the results were Pf growth 48h 4.1µM and Pf growth 96h inactive.
For Fc1ccccc1-c1nc(N2CCN(c3cccc(Cl)c3)CC2)c2ccccc2n1 the results were VACV Venus inh inactive and Vaccinia mCherry inactive.
`CCOC(=O)C1CCCCN1Cc1cccc(OCc2ccccc2)c1` (stereo unspecified) gave Pf growth 48h inactive, Pf growth 96h 13µM and AMA1 RON2 block inactive.
For COC12C(COC(N)=O)C3=C(C(=O)C(C)=C(N)C3=O)N1CC1C2N1C (stereo unspecified) the results were Pf growth 48h 0.928µM, Pf growth 96h inconclusive, VACV Venus inh inconclusive, AMA1 RON2 block inactive and Vaccinia mCherry inconclusive.
`COc1cc(C(Nc2ccccn2)c2c(NC(=O)c3ccco3)sc(C)c2C)cc(OC)c1OC` (stereo unspecified) gave Pf growth 48h 5.2µM, Pf growth 96h 8.3µM and AMA1 RON2 block inactive.
`CCc1ccc(C(=O)NC(=S)Nc2ccc3c(c2)OCCO3)cc1` gave Pf growth 48h inactive, Pf growth 96h 8.28µM, VACV Venus inh inactive, AMA1 RON2 block inactive[11.6 µM] and Vaccinia mCherry inactive.
For CCOc1ccc(-c2[nH]ncc2Oc2ccccc2OC)c(O)c1 the results were Pf growth 48h 8.3µM, VACV Venus inh inconclusive and AMA1 RON2 block inactive.
For Cc1ccc(C)c(N(C)C(=O)c2cc3c(s2)-c2ccccc2OC3)c1 the results were VACV Venus inh inactive and Vaccinia mCherry inactive.
For N#Cc1ccccc1CSc1ccc(-c2nc3ccccc3[nH]2)cn1 the results were Pf growth 48h inconclusive, Pf growth 96h inconclusive, VACV Venus inh inactive, AMA1 RON2 block inactive and Vaccinia mCherry inactive.
For Brc1ccc(CSc2nnc(-c3ccccn3)n2Cc2ccco2)cc1 the results were Pf growth 48h inconclusive, Pf growth 96h 3.7µM, VACV Venus inh inactive, AMA1 RON2 block inactive and Vaccinia mCherry inactive.
O=C(Nc1cc(F)cc(F)c1)c1ccc(NCCCN2CCCCCC2)c([N+](=O)[O-])c1 was read as Pf growth 48h inconclusive, Pf growth 96h inconclusive, VACV Venus inh inconclusive, AMA1 RON2 block inactive and Vaccinia mCherry inactive.
`COc1cccc(CN2CC(C(=O)NCCCc3ccncc3)CCC2=O)c1` (stereo unspecified) gave Pf growth 48h inactive, Pf growth 96h 12µM, VACV Venus inh inactive, AMA1 RON2 block inactive and Vaccinia mCherry inactive.
For COc1ccc(C(=O)N/N=C(\C)c2ccc3c(c2)C2C=CCC2C(c2ccccc2)N3)cc1 (stereo unspecified) the results were Pf growth 48h 1µM, Pf growth 96h inactive, VACV Venus inh inactive, AMA1 RON2 block inactive and Vaccinia mCherry inactive.
COCCCNC(=O)c1nn(-c2ccc(C)cc2)c(=O)n(C)c1=O was read as VACV Venus inh inactive and Vaccinia mCherry inactive.
`CCCOCc1cc(CN2CCN(c3cccc(Cl)c3)CC2)c(O)c2ncccc12` gave VACV Venus inh inactive[7.34 µM] and Vaccinia mCherry 2.8µM.
COc1ccccc1-c1ccnc(-n2ncc(C(=O)NCc3cccnc3)c2C)n1 was read as VACV Venus inh inconclusive and Vaccinia mCherry inactive.
`Cc1ccc(C)c(S(=O)(=O)c2nnn3c2nc(NCc2ccc4c(c2)OCO4)c2sccc23)c1` gave VACV Venus inh inconclusive and Vaccinia mCherry inactive.
Screening CCOc1ccc(NC(=O)CCn2cccn2)cc1 returned VACV Venus inh inactive and Vaccinia mCherry inactive.
`CC1CCCCC1NC(=O)c1cn(C)c2ccc(S(=O)(=O)N3CCCC3)cc2c1=O` (stereo unspecified) gave Pf growth 48h 8.3µM, Pf growth 96h inactive and AMA1 RON2 block inactive.
For Cc1cc(N/N=C/c2ccc(O)cc2O)nc(-c2ccccc2O)n1 the results were Pf growth 48h 2.6µM, Pf growth 96h inconclusive, VACV Venus inh 6.3µM, AMA1 RON2 block inactive and Vaccinia mCherry 2.8µM.
`O=C(CSc1nnc(-c2ccccc2)c(-c2ccccc2)n1)NCc1ccco1` gave Pf growth 48h 10µM, Pf growth 96h inactive and AMA1 RON2 block inactive.
`Cc1cc(C(=O)CSc2nnnn2-c2ccccc2)c(C)n1-c1ccc2c(c1)OCO2` gave Pf growth 48h 10.4µM, Pf growth 96h 8.28µM, VACV Venus inh inactive, AMA1 RON2 block inactive and Vaccinia mCherry inactive.

Bioassay records (PubChem BioAssay)
